Columns and labels:
[1] = target: Rho-associated protein kinase 1 (Homo sapiens) (UniProt Q13464); settings: at 1 µM;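 further: reported values are mean percent inhibition of ROCK1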
[2] = target: Rho-associated protein kinase 2 (Homo sapiens) (UniProt O75116); settings: at 0.1 µM
[3] = target: Rho-associated protein kinase 2 (Homo sapiens) (UniProt O75116); settings: at 1 µM
[4] = target: Ribosomal protein S6 kinase alpha-1 (Homo sapiens) (UniProt Q15418); settings: at 0.1 µM
[5] = target: Ribosomal protein S6 kinase alpha-1 (Homo sapiens) (UniProt Q15418); settings: at 1 µM
[6] = target: Ribosomal protein S6 kinase alpha-3 (Homo sapiens) (UniProt P51812); settings: at 0.1 µM
Ribosomal protein S6 kinase alpha-3 (Homo sapiens), sequence (P51812 whole entry): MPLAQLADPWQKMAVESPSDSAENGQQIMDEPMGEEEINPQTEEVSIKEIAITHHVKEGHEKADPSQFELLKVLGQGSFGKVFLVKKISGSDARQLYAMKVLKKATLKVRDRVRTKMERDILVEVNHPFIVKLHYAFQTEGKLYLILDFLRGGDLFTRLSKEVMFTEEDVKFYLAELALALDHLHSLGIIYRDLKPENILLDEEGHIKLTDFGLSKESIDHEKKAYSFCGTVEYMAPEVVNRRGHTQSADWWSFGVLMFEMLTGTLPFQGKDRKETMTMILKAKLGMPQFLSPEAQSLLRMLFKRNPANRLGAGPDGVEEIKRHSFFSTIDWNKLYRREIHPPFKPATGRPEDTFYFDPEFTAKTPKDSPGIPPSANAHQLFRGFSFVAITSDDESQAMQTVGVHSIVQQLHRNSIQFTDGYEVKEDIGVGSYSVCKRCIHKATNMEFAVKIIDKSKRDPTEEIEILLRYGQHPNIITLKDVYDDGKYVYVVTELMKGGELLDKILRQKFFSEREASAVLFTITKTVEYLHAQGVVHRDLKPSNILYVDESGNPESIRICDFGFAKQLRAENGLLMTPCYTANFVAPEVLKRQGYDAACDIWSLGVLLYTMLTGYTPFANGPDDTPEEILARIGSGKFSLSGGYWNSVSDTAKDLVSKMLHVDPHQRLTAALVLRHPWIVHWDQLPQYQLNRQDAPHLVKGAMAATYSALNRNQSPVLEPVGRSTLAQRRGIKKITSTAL

[7] = target: Ribosomal protein S6 kinase alpha-3 (Homo sapiens) (UniProt P51812); settings: at 1 µM
[8] = target: Ribosomal protein S6 kinase alpha-2 (Homo sapiens) (UniProt Q15349); settings: at 0.1 µM
Ribosomal protein S6 kinase alpha-2 (Homo sapiens), sequence (Q15349 whole entry): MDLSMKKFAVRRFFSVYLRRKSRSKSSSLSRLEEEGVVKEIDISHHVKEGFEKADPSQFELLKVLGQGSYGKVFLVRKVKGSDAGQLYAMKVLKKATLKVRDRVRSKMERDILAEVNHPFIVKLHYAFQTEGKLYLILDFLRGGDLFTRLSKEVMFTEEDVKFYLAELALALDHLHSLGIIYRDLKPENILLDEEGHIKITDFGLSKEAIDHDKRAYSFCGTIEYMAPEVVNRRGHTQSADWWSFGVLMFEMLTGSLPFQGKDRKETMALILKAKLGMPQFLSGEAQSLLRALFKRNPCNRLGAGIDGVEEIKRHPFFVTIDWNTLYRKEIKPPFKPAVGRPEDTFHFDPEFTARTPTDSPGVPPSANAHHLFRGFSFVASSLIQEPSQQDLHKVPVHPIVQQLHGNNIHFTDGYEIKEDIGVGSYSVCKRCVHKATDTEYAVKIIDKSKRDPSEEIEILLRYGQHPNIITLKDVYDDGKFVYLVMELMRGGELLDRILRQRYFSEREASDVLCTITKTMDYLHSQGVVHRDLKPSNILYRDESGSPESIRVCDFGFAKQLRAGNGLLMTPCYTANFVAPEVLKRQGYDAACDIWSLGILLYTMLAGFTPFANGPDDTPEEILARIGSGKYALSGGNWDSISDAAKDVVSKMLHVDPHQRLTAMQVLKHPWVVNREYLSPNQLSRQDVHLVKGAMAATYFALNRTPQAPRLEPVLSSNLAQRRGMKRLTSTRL

[9] = target: Ribosomal protein S6 kinase alpha-2 (Homo sapiens) (UniProt Q15349); settings: at 1 µM
[10] = target: Ribosomal protein S6 kinase alpha-6 (Homo sapiens) (UniProt Q9UK32); settings: at 0.1 µM
[11] = target: Ribosomal protein S6 kinase alpha-6 (Homo sapiens) (UniProt Q9UK32); settings: at 1 µM
[12] = target: T1, Serine/threonine-protein kinase Sgk1 (Homo sapiens) (UniProt O00141); settings: at 0.1 µM
T1 sequence (whole entry): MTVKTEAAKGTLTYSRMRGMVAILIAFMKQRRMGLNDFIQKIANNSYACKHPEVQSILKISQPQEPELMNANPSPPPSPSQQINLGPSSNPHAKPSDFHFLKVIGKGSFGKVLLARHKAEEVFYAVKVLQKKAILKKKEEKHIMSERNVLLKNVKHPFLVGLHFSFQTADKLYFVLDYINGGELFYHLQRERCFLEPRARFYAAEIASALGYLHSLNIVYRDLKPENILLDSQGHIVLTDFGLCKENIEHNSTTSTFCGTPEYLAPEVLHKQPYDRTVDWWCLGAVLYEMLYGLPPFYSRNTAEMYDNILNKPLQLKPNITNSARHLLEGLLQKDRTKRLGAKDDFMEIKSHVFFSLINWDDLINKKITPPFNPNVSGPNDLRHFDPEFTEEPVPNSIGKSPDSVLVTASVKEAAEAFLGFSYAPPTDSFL

[13] = target: T1, Serine/threonine-protein kinase Sgk1 (Homo sapiens); settings: at 1 µM
[14] = target: T2, Serine/threonine-protein kinase Sgk2 (Homo sapiens) (UniProt Q9HBY8); settings: at 0.1 µM
T2 sequence (whole entry): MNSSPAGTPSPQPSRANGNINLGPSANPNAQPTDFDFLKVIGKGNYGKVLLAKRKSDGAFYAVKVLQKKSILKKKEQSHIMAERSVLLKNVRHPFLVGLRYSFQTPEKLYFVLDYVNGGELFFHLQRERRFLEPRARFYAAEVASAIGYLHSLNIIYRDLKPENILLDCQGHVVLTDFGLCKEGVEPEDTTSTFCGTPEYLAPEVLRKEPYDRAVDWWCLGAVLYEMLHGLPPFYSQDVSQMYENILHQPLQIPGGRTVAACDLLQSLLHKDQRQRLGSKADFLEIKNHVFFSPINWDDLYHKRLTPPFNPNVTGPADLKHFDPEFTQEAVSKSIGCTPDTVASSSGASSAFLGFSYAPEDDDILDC

[15] = target: T2, Serine/threonine-protein kinase Sgk2 (Homo sapiens); settings: at 1 µM
[16] = target: T3, Serine/threonine-protein kinase Sgk3 (Homo sapiens) (UniProt Q96BR1); settings: at 0.1 µM
T3 sequence (whole entry): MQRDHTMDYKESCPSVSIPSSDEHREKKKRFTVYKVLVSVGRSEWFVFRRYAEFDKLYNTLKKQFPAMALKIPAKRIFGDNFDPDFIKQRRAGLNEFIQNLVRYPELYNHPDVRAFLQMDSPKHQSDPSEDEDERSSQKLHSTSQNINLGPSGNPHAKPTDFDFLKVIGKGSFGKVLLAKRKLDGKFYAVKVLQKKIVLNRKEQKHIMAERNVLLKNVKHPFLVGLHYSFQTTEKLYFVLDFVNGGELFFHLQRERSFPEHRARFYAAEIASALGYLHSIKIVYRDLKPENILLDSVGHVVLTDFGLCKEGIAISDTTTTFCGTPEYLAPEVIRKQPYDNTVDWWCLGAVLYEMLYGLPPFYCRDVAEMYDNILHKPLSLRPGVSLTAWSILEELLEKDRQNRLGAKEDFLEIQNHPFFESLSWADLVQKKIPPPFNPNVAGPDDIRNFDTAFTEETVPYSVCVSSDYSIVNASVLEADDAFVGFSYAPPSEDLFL

[17] = target: T3, Serine/threonine-protein kinase Sgk3 (Homo sapiens); settings: at 1 µM
[18] = target: 5'-AMP-activated protein kinase catalytic subunit alpha-1 (Homo sapiens) (UniProt Q13131); settings: at 0.1 µM
5'-AMP-activated protein kinase catalytic subunit alpha-1 (Homo sapiens), sequence (Q13131 whole entry, looked up): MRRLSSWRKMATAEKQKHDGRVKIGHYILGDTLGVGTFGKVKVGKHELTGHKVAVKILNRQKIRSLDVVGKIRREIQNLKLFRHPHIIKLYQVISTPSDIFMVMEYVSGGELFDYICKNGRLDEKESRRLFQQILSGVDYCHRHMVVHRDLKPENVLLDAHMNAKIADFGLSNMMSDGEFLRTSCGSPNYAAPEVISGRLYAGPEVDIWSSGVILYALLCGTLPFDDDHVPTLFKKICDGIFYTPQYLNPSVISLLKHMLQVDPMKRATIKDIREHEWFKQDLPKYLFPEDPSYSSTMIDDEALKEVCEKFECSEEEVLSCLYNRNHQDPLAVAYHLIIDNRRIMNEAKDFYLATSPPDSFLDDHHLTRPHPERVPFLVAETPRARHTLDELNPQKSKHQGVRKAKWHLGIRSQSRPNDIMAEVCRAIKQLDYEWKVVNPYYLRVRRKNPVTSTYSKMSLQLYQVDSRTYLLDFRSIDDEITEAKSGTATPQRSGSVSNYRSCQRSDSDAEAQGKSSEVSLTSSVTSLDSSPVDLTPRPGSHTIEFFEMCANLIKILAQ

[19] = target: 5'-AMP-activated protein kinase catalytic subunit alpha-1 (Homo sapiens) (UniProt Q13131); settings: at 1 µM
[20] = target: 5'-AMP-activated protein kinase catalytic subunit alpha-2 (Homo sapiens) (UniProt P54646); settings: at 0.1 µM;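 further: mean inhibition measured on the AMPK complex of alpha2, beta1 and gamma1 subunits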
5'-AMP-activated protein kinase catalytic subunit alpha-2 (Homo sapiens), sequence (P54646 whole entry, looked up): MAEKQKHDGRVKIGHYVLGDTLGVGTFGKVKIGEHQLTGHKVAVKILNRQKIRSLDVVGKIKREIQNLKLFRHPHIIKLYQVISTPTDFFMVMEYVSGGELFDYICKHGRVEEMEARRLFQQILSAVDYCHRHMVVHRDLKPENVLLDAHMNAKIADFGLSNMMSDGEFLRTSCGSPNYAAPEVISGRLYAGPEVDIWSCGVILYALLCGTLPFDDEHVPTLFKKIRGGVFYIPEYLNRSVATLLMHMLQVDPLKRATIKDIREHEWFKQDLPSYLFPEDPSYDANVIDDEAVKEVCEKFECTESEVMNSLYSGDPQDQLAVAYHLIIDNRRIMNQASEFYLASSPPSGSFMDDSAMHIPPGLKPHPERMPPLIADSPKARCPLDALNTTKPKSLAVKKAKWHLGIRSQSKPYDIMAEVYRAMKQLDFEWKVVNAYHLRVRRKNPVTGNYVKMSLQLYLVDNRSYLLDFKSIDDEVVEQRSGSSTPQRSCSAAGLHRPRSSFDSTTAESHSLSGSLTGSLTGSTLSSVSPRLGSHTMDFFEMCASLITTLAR

Ribosomal protein S6 kinase alpha-1 (Homo sapiens), sequence (Q15418 whole entry): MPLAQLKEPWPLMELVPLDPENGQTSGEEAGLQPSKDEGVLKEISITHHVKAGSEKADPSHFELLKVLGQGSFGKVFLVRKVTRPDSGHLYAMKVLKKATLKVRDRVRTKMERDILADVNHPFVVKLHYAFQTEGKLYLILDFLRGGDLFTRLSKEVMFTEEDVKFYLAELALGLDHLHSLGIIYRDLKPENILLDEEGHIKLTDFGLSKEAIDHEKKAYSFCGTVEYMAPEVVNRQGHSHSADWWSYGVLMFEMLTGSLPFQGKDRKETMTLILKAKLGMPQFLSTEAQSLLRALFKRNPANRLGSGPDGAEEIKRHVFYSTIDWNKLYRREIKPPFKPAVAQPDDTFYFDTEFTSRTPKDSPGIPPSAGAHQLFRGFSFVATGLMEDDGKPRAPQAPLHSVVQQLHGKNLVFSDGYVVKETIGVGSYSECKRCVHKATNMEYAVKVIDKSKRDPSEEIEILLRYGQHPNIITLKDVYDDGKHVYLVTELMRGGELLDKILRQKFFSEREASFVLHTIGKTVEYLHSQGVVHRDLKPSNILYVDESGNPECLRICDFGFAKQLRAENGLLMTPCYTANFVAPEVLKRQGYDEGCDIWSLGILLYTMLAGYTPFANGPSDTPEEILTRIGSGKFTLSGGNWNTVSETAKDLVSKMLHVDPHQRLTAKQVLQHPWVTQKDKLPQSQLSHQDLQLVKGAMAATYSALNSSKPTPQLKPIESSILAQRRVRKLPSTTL
Rho-associated protein kinase 1 (Homo sapiens), sequence (Q13464 2-1354 limits assumed): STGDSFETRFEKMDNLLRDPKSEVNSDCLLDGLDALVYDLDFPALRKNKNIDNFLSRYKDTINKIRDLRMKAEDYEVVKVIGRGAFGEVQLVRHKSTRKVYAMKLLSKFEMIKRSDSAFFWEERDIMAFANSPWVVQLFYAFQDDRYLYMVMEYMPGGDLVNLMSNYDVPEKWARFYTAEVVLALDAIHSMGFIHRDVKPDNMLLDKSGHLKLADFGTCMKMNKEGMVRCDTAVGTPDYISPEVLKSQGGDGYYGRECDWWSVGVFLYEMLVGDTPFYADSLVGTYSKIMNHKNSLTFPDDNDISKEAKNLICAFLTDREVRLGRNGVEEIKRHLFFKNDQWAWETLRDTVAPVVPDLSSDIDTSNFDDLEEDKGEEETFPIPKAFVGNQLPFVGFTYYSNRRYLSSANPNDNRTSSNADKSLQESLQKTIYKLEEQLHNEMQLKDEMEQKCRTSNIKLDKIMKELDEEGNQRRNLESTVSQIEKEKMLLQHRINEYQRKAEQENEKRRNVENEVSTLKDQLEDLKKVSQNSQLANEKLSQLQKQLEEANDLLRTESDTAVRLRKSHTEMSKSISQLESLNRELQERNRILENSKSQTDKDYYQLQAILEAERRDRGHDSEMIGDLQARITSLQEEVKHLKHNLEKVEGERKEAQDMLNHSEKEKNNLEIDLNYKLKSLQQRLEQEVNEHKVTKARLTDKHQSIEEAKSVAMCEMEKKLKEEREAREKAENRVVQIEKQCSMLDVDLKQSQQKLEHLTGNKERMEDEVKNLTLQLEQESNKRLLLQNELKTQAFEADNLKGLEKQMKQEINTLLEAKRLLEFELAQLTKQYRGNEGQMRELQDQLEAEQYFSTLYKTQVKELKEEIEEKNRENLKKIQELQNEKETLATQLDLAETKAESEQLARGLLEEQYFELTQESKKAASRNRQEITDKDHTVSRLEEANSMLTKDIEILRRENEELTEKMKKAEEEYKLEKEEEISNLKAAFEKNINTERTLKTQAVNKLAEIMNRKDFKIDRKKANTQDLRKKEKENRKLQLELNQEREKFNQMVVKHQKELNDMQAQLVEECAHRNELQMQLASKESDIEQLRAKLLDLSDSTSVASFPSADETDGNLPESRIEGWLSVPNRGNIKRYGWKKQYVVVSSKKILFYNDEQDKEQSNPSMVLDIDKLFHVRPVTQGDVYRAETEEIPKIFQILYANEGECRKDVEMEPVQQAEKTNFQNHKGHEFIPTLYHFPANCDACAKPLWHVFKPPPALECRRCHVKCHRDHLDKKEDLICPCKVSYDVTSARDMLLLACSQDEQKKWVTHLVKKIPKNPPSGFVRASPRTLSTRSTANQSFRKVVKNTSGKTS

SMILES	inhibition [1] [%]	inhibition [2] [%]	inhibition [3] [%]	inhibition [4] [%]	inhibition [5] [%]	inhibition [6] [%]	inhibition [7] [%]	inhibition [8] [%]	inhibition [9] [%]	inhibition [10] [%]	inhibition [11] [%]	inhibition [12] [%]	inhibition [13] [%]	inhibition [14] [%]	inhibition [15] [%]	inhibition [16] [%]	inhibition [17] [%]	inhibition [18] [%]	inhibition [19] [%]	inhibition [20] [%]
CCS(=O)(=O)c1ccc(OC)c(Nc2ncc(-c3cccc(OC)c3)o2)c1	2.35	0.89	1.18	0.6	4.04	-0.45	0.81	1.33	4.86	-0.11	3.54	1.35	2.05	3.12	5.99	3.65	-0.11	1.32	1.33	-0.63
CCn1c(-c2nonc2N)nc2ccc(F)cc21	9.21	5.67	19	4.37	21	2.79	9.91	2.93	14	1.56	3.11	4.63	5.34	0.38	7.92	4.43	9.8	5.34	5.71	4.08
Cc1cc(O)cc(C)c1/C=C/c1cncc(C(=O)N(C)C)c1	1.38	1.81	3.8	1.88	3.54	1.25	2.65	0.28	2.22	1.12	1.77	1.71	2.5	-0.51	2.83	4.43	0	2.63	1.76	1.57
COc1cc2ncnc(Nc3ccc4c(cnn4Cc4ccccc4)c3)c2cc1OC	6.38	2.52	7.05	0.76	2.15	0.6	2.23	2.97	3.65	1.46	1.92	2.26	1.9	1.23	-1.13	2.62	1.35	1.38	3.13	5.92
CCS(=O)(=O)c1ccc(OC)c(Nc2nccc(N(C)c3ccc4c(C)n[nH]c4c3)n2)c1	2.51	2.12	4.04	-0.57	3.78	-0.28	0.94	-0.47	1.56	-1.99	-0.55	2.43	2.8	4.15	2.6	3.28	1.75	1.93	2.62	2.9
Cc1ccc(O)cc1Nc1ccnc2ccc(S(C)(=O)=O)cc12	1.52	4.28	5.46	2.4	0.29	0.8	1.28	3.52	3.02	2.13	1.9	3.76	6.8	4.31	4.71	4.36	5.21	2.21	5.69	3.06
CN(C)C(=O)O[C@H]1CN[C@H](C#Cc2cc3ncnc(Nc4ccc(OCc5cccc(F)c5)c(Cl)c4)c3s2)C1	4.25	2.11	2.54	1.95	2.1	0.75	1.6	0.37	3.74	0.96	1.62	0.38	1.38	0.9	-0.85	0.13	0.86	2.01	2.18	1.83
NS(=O)(=O)c1ccc(NC=C2C(=O)Nc3ccc4ncsc4c32)cc1	55.1	27.4	69.4	15.1	53.4	17.7	57.1	34.3	80.5	29.3	77.4	19.7	64	8.38	36.4	5.73	19.1	38.4	68.2	24
CCCN1CCCC(c2ccc(Nc3nc(Nc4cc(F)ccc4C(N)=O)c4cc[nH]c4n3)c(OC)c2)C1 (stereo not given)	67.7	27.2	71.3	35.1	72.5	22.6	40.2	9.15	38	19.7	54.1	3.79	4.78	1.44	6.37	4.46	0.16	6.07	20.3	4.5
Nc1nccc(-c2c(-c3ccc(F)cc3)ncn2CCCN2CCOCC2)n1	3.31	4.99	5.24	2.16	4.6	1.92	2.6	3.04	2.27	2.26	3.56	1.7	5.95	0.32	6.95	3.43	3.38	3.37	3.19	3.33
c1ccc(Cc2nc3ccc(Nc4ncnc5ccccc45)cc3[nH]2)cc1	1.95	2.34	4.82	2.52	4.1	0.88	2.69	1.07	3.24	0.96	0.98	1.05	6.43	1.59	5.44	2.24	3.66	3.03	4.08	-0.36
O=S(=O)(CCOCc1ccc(-c2ccc3ncnc(Nc4ccc(OCc5cccc(F)c5)c(Cl)c4)c3c2)o1)c1ccccc1	3.68	1.09	6.38	-1.65	1.43	-0.82	1.23	-0.87	1.09	-1.59	-0.62	1.34	2.27	3.28	-0.92	3.38	1.38	-0.69	1.2	4.55
O=C(Nc1ccc(Oc2ccc3[nH]c(NC(=O)c4ccco4)nc3c2)cc1)Nc1cc(C(F)(F)F)ccc1F	26.5	4.21	31.3	1.39	10.2	1.5	6.22	5.27	35.7	0.96	3.95	0.67	-0.62	0.44	2.52	0.1	-0.97	1.07	2.39	1.95
NS(=O)(=O)c1cccc(-c2cc3ccncc3cc2OCc2ccccc2)c1	2.75	2.25	2.26	1.02	2.9	0.82	2.13	2.81	2.38	2.55	3.01	3.46	3.63	5.08	6.91	9.81	1.63	4.1	5.8	-0.75
CN(C)CCCn1c(-c2nonc2N)nc2cnccc21	32.8	11.6	45.3	2.28	11.8	1.45	6.61	4.55	16.4	1.79	4.47	2.27	4.15	2.98	2.34	2.21	3.38	2.93	2.04	3.05
Cc1ccc2c(-c3ccnc(Nc4cccc(C(F)(F)F)c4)n3)c(-c3ccccc3)nn2n1	3.58	3.31	3.33	0.52	2.33	-0.67	0.59	3.58	3.98	0.82	2.56	2.23	3.64	5.64	-0.25	3.07	4.11	0.65	2.66	5.96
CC(C)c1ccc(Nc2nccc(-c3cnn4ncccc34)n2)cc1	10.9	5.29	24.7	0.96	3.69	-0.01	2.08	0.12	2.76	-0.42	1.84	1.8	3.19	0.34	3.21	2.01	0.79	1.84	3.55	2.35
CCn1c(-c2nonc2N)nc2c(C#CC(C)(C)O)nc(OCCNC)cc21	4.86	3.51	5.7	0.22	4.86	1.84	5.57	3.02	7.49	0.98	2.45	1.88	2.66	2.29	4.48	2.71	13.9	2.74	8.37	4.37
CN(C)C(=O)O[C@@H]1CN[C@@H](C#Cc2cc3ncnc(Nc4ccc(OCc5cccc(F)c5)c(Cl)c4)c3s2)C1	1.13	-1.58	-0.74	0.43	0.71	0.2	1.13	0.12	2.54	0.51	1.1	0.97	0.35	-1.98	1.45	-0.94	-0.47	1.21	-0.92	-1.56
COc1cc2ncnc(Nc3ccc(C)c(O)c3)c2cc1OC	0.99	3.05	3.9	1.8	6.05	1.52	3.02	3.28	3.51	2.48	3.03	2.84	5.46	3.56	2.34	2.82	4.55	4.38	5.7	3.32
O=C1Nc2ccc(-c3cccnc3)cc2C1=Cc1cc(Br)c(O)c(Br)c1	4.77	2.87	7.43	2.15	2.73	0.76	-1.29	1.03	3.66	1.69	5.51	3.01	3.05	1.63	6.41	3.1	2	3.07	3.3	2.54
c1ccc(Nc2ncc(-c3ccccc3)o2)cc1	2.73	4.11	2.92	2.02	2.37	0.46	0.02	3.77	3.41	2.12	3.23	2.66	4	2.47	0.08	4.53	2.32	2.6	4.99	7.1
FC(F)(F)c1ccc(-c2nn3ncccc3c2-c2ccnc(Nc3ccc4c(c3)OCCO4)n2)cc1	2.51	4.66	8.18	1.49	3.18	2.19	5.4	-0.87	0.6	-0.08	0.72	9.07	10.2	5.69	10.8	7.48	12.9	1.3	4.07	5.75
COc1ccc2ncnc(Nc3ccc(OCc4ccccc4)cc3)c2c1	-0.47	1.37	1.27	0.33	0.98	1.83	1.15	0.9	0.99	1.03	0.55	0.21	4.55	-1.08	-0.13	2.62	2.59	2.15	1.44	0.53
